SMILES strings stand for the structures. The panel holds about 83,000 compounds, 20% with a hit somewhere; the sample as a whole holds those more often.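 Note: values are percent growth. 100 is the growth of untreated cells, values between 100 and 0 indicate rising inhibition; between -100 and 0 indicates cell death.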 Values without a mark were called inactive. Active and inactive are the calls of the source. How the source made its calls: active means growth percent below 10; inactive means the rest.

We go through eight compounds from PubChem BioAssay (NCI).

Among the test systems are SR leukemia; RPMI-8226 leukemia; OVCAR-8 ovarian; OVCAR-5 ovarian; OVCAR-4 ovarian; SK-OV-3 ovarian; IGROV1 ovarian; OVCAR-3 ovarian; HS 578T breast; T-47D breast; BT-549 breast; MDA-MB-435 melanoma; SW-620 colon; MCF7 breast; HCT-116 colon; HCC-2998 colon; KM12 colon; MDA-MB-468 breast; NCI/ADR-RES ovarian.
What all share (assay): NCI-60 one-dose screen, 48 h (100 = growth as untreated, 0 = no growth, -100 = all killed)
Details in all cases: 10 µM

Consider `CC(=O)c1cc(C(=O)c2ccc3c(c2)NC(=O)CO3)n2ccc3ccccc3c12`, for which the growth is 63.2% in the assay on SR leukemia; 62.7% with RPMI-8226 leukemia; 50.3% in the assay with OVCAR-8 ovarian; 85.7% with OVCAR-5 ovarian; 47.9% in the assay on OVCAR-4 ovarian; 108% with SK-OV-3 ovarian. Further, the growth is 96.2% with IGROV1 ovarian; 118% with OVCAR-3 ovarian; 63.1% with HS 578T breast; 75.3% in the assay on T-47D breast; 78.3% in the assay on BT-549 breast; 80.5% in the assay on MDA-MB-435 melanoma. The growth with SW-620 colon was 93.1%; with MCF7 breast it was 64%; in the assay on HCT-116 colon, 45%; in the assay on HCC-2998 colon it was 87.8%; in the assay on KM12 colon, 51.5%; with MDA-MB-468 breast, 50%.

Regarding `O=C(CSc1nnc(-c2ccc3nc(-c4ccccc4)[nH]c3c2)o1)Nc1ccc(Cl)cc1`, the growth in the assay with SR leukemia is 29.1%; in the assay on RPMI-8226 leukemia, 29.6%; in the assay with OVCAR-8 ovarian it was 21.2%; in the assay on OVCAR-5 ovarian, 65.1%; with OVCAR-4 ovarian, 61.9%; in the assay with SK-OV-3 ovarian it was 55.9%. Further, the growth is 52.6% in the assay on IGROV1 ovarian; 62.9% in the assay with OVCAR-3 ovarian; 16.7% with HS 578T breast; 23.8% in the assay on T-47D breast; 40.2% with MDA-MB-435 melanoma; 66.8% with SW-620 colon. In addition, the growth is 16.3% in the assay on MCF7 breast; 36.4% in the assay with HCT-116 colon; 22.2% with HCC-2998 colon; 33% with KM12 colon; 55.8% in the assay with MDA-MB-468 breast.

Consider `COc1cc(C2CC(c3ccccc3)=Nc3c(N)nc(N)nc3N2)ccc1Oc1nc(Nc2ccc(F)cc2)nc(N(C)C)n1` (configuration not stated), for which the growth was 2.83% (active) in the assay with SR leukemia; 13.5% in the assay with RPMI-8226 leukemia; 40.4% in the assay with OVCAR-8 ovarian; 85.8% in the assay with OVCAR-5 ovarian; 35.5% in the assay with OVCAR-4 ovarian; 87.2% with SK-OV-3 ovarian. In addition, the growth with OVCAR-3 ovarian was 36.4%; in the assay with HS 578T breast, 48.1%; with NCI/ADR-RES ovarian it was 36.8%; in the assay on T-47D breast it was 54.4%; with BT-549 breast it was 45%; in the assay on MDA-MB-435 melanoma, 15.4%. Moreover, the growth in the assay with SW-620 colon is 44.6%; in the assay on MCF7 breast, 2.04% (active); with HCT-116 colon it was 3.43% (active); in the assay on HCC-2998 colon, 47.7%; with KM12 colon, 31.6%; with MDA-MB-468 breast, 1.47% (active).

On to `Cc1ccc2nc(-c3ccc(-c4nnc(SCC(=O)Nc5ccc(Br)cc5)o4)cc3)[nH]c2c1`, for which the growth was 16.1% in the assay on SR leukemia; 41.3% with RPMI-8226 leukemia; 20.4% in the assay on OVCAR-8 ovarian; 92.4% with OVCAR-5 ovarian; 76.8% in the assay with OVCAR-4 ovarian; 72.1% with SK-OV-3 ovarian. Also, the growth in the assay on OVCAR-3 ovarian is 82.9%; with HS 578T breast, 70.8%; with NCI/ADR-RES ovarian, 61.3%; with T-47D breast it was 50.8%; in the assay with BT-549 breast, 86.8%; with MDA-MB-435 melanoma, 59.9%. The growth in the assay on SW-620 colon is 82.8%; with MCF7 breast, 45.1%; in the assay with HCT-116 colon, 67.4%; in the assay on HCC-2998 colon it was 105%; in the assay on KM12 colon it was 70.4%; in the assay with MDA-MB-468 breast, 80.6%.

For `O=[N+]([O-])c1ccc(-c2nc(-c3ccccc3)c(-c3ccccc3)n2-c2ccc(S(=O)(=O)Nc3ncccn3)cc2)cc1`, the growth was 45% with SR leukemia; 33% in the assay with RPMI-8226 leukemia; 54.5% in the assay with OVCAR-8 ovarian; 72.8% in the assay with OVCAR-5 ovarian; 66.7% with OVCAR-4 ovarian; 104% in the assay on SK-OV-3 ovarian. The growth with IGROV1 ovarian is 74.3%; with OVCAR-3 ovarian it was 51.7%; in the assay with HS 578T breast, 37.3%; in the assay on T-47D breast it was 10.2%; with BT-549 breast it was 10.7%; in the assay with MDA-MB-435 melanoma, 46.5%. Also, the growth in the assay on SW-620 colon is 51.1%; with MCF7 breast, 29.3%; in the assay on HCT-116 colon it was 30.6%; in the assay on HCC-2998 colon it was 42.9%; in the assay with MDA-MB-468 breast, 40%.

As to `COc1ccc(-c2c(N)c(=O)n(C)c3ccccc23)cc1`, the growth in the assay on SR leukemia was 36.3%; with RPMI-8226 leukemia it was 25.1%; in the assay on OVCAR-8 ovarian it was 73.9%; in the assay with OVCAR-5 ovarian it was 76.7%; in the assay with OVCAR-4 ovarian it was 56.5%; in the assay with SK-OV-3 ovarian, 100%. For the same compound, the growth in the assay on OVCAR-3 ovarian is 51.5%; with HS 578T breast, 66.9%; with NCI/ADR-RES ovarian, 58.5%; in the assay on T-47D breast it was 57.2%; in the assay on BT-549 breast, 43%; in the assay with MDA-MB-435 melanoma, 59.2%. The growth in the assay on SW-620 colon was 65.5%; in the assay with MCF7 breast, 24.8%; in the assay on HCT-116 colon, 37.5%; in the assay with HCC-2998 colon, 81.5%; in the assay with KM12 colon, 64.5%; with MDA-MB-468 breast it was 50.1%.

Turning to `O=c1c2ccccc2nc(COc2ccccc2)n1/N=C/c1ccc(N2CCCC2)cc1`, the growth was 73.9% in the assay on SR leukemia; 64.1% with RPMI-8226 leukemia; 99% with OVCAR-8 ovarian; 96.6% in the assay on OVCAR-5 ovarian; 81.8% with OVCAR-4 ovarian; 113% with SK-OV-3 ovarian. In addition, the growth was 97.2% with IGROV1 ovarian; 94.8% in the assay with HS 578T breast; 94.3% with NCI/ADR-RES ovarian; 57.7% in the assay on T-47D breast; 84.8% in the assay with BT-549 breast; 99.5% with MDA-MB-435 melanoma. The growth in the assay with SW-620 colon was 109%; in the assay with MCF7 breast it was 87.6%; in the assay with HCT-116 colon, 79.5%; in the assay on HCC-2998 colon, 106%; with KM12 colon it was 96.7%; with MDA-MB-468 breast, 137%.

With `COc1ccc(-c2nc(Nc3ccccc3S(N)(=O)=O)c3ccccc3n2)cc1`, the growth is 23% in the assay on SR leukemia; 14.9% in the assay with RPMI-8226 leukemia; -27% (active) in the assay with OVCAR-8 ovarian; 48% in the assay with OVCAR-5 ovarian; 32.7% in the assay with OVCAR-4 ovarian; 95.3% in the assay with SK-OV-3 ovarian. For the same compound, the growth was 43.4% in the assay with IGROV1 ovarian; 42.8% in the assay with HS 578T breast; 18% in the assay with NCI/ADR-RES ovarian; 35.7% with T-47D breast; 85.8% with BT-549 breast; 34.1% with MDA-MB-435 melanoma. Moreover, the growth in the assay with SW-620 colon was 8.47% (active); in the assay with MCF7 breast, 9.02% (active); in the assay on HCT-116 colon it was -42.9% (active); in the assay with HCC-2998 colon, 12%; in the assay with KM12 colon it was 6.25% (active); with MDA-MB-468 breast, -13.4% (active).
